Hit rate of the full screen: of about 190,000 compounds, about 2,000 (1.1%) were called active. Only a selection was taken, and actives are over-represented in it overall. Values without a mark were called inactive.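 How the source made its calls: active means activation above a set limit, based on mean plus 3 SD of controls (cut at about 140% in these data); inconclusive means one replicate above the limit, the other below; inactive means the rest.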
Test: activators of APP 5'UTR luciferase reporter, primary screen, SH-SY5Y cells (AID 1276)
Details: SH-SY5Y APP 5'UTR luciferase reporter, luminescence; at 2 µM; hits give high values; zero percent = DMSO vehicle wells

Row | SMILES | activation
1 | Cc1ccc(C(=O)OCc2nc(N)nc(Nc3ccccc3C)n2)cc1 | -2.39%
2 | CCOc1ccccc1N1CCN(C(=S)Nc2ccc(S(N)(=O)=O)cc2)CC1 | 11.8%
3 | Cc1ccc(CN(Cc2cccnc2)C(=S)Nc2cc(Cl)ccc2C)cc1 | 2.52%
4 | CCOc1ccc(-c2nnc(-c3ccco3)o2)cc1 | 147% (active)
5 | CCOc1cccc(-n2nnnc2-c2ccc(OC)cc2)c1 | -65.8%
6 | O=C(CSc1ccccc1)Nc1ccc(C(=O)Nc2cccc(O)c2)cc1 | 37.6%
7 | O=C(NCc1nnc(SCC(=O)N2CCCc3ccccc32)o1)c1ccccc1F | -9.96%
8 | COc1ccc(/C=C/C(=O)Nc2ccc3c(c2)OCCO3)cc1OC | -0.48%
9 | CC(C)c1nc2sc3c(c2c(=O)n1N)CC(C)(C)OC3 | 17.6%
10 | COc1ccc(Cc2nnc(N/N=C/c3ccccc3O)[nH]c2=O)cc1OC | -85.9%
11 | C(=N\Nc1ccc2ccccc2n1)/c1ccc2c(c1)OCO2 | 227% (active)
12 | C/C(=C\C(=O)c1ccccc1)Nc1cccc(O)c1 | 33.4%
13 | COc1ccccc1N1CC(O)=C(c2nc3ccccc3s2)C1=N | 1.68%
14 | O=C(NNc1ncnc2c1cnn2-c1ccccc1)c1ccco1 | 6%
15 | O=[N+]([O-])c1cccc(Nc2c3ccccc3nc3ccccc23)c1 | -0.09%
16 | Cc1ccc(C(=O)Nc2cccc3ncccc23)cc1[N+](=O)[O-] | -2.5%
17 | COc1ccc(C(=O)Nc2nncs2)c(OC)c1 | 31.6%
18 | Cc1nc2ccccc2cc1C(=O)N/N=C/c1ccc([N+](=O)[O-])cc1 | -13.5%
19 | Nc1nc(NCCCN2CCOCC2)nc(Nc2ccccc2)c1[N+](=O)[O-] | -12.2%
20 | CC(NC(=O)Nc1ccc2c(c1)OCO2)c1ccncc1 (stereo not given) | 12.1%
21 | O=C(NC1CCCC1)c1ccc(Br)s1 | -4.11%
22 | Cc1nonc1NC(=O)CSc1nc2ccccc2cc1C#N | 15.1%
23 | CCOc1nc(-c2ccc(OC)cc2)ccc1-c1noc(-c2cc(OC)c(OC)c(OC)c2)n1 | -12.3%
24 | COc1cc(SC)ccc1C(=O)Nc1nc(C)cs1 | 57.9%
25 | COc1cc(/C=N/NC(=O)c2cc(C)n(-c3ccc(F)cc3)c2C)cc(OC)c1O | 0.41%

Row | SMILES | activation
26 | NC(=NC(=O)c1ccccc1)N1CCOCC1 | 9.73%
27 | COc1ccc(C(=O)Nc2ccc3c(c2)OCO3)cc1OC | 35.6%
28 | CC(=O)n1cc([C@H]2C=C(C(=O)N3CCOCC3)O[C@@H](OCc3ccc(CO)cc3)C2)c2ccccc21 | 3.91%
29 | Cc1cc(C)n(CCNCc2c(C(=O)N3C[C@@H](C)O[C@@H](C)C3)nc3ccc(Cl)cn23)n1 | 13.1%
30 | COc1ccc(-c2csc(-c3cccs3)n2)cc1OC | 172% (active)
31 | Cc1ccc(NC(=S)N2CCN(c3ncccn3)CC2)cc1C | 2.51%
32 | COc1ccc(-c2[nH]nc(-c3ccccc3)c2-c2nc3ccccc3[nH]2)cc1 | -4.36%
33 | O=C(Nc1ccn(Cc2ccc(F)cc2)n1)c1ccncc1 | -11.3%
34 | O=c1c2c(nc3cc(-c4cccc(Cl)c4)[nH]n13)CCCC2 | 158% (active)
35 | CN1CCNC(=O)C1CC(=O)NCCC1=CCCCC1 (stereo not given) | 9.01%
36 | CC(C)C(=O)Nc1cccc(C(=O)Nc2ccc3c(c2)OCO3)c1 | 138% (active)
37 | COc1ccc(NC(=O)CSc2nc(C)cs2)cc1 | 6.05%
38 | Cc1cccc(-n2c(C)cc(/C=N/NC(N)=S)c2C)c1 | -0.81%
39 | O=C(CC1SCCNC1=O)Nc1ccc(Cl)c(Cl)c1 (stereo not given) | -7.34%
40 | COc1cc(SC)ccc1C(=O)Nc1cc(C)ccn1 | 220% (active)
41 | CCc1nnc(NC(=O)CCC(=O)O)s1 | 11.8%
42 | COC(=O)c1ccc(/C=N/N2C(C)CCCC2C)cc1 (stereo not given) | 53%
43 | CCCCSc1nc2ccccc2[nH]1 | 27.4%
44 | COc1cc([N+](=O)[O-])ccc1NC(=S)N1CCN(c2ccccn2)CC1 | -4.93%
45 | Cc1cc(C)c(NC(=O)c2oc3ccccc3c2COc2ccccc2)c(C)c1 | -0.13%
46 | COc1cc(NC(=O)CN(C)S(=O)(=O)c2ccc3nc(C)sc3c2)cc(OC)c1 | 17.7%
47 | COC(c1ccccc1)c1nnc(CCC(=O)N2CCN(CCOc3ccccc3)CC2)o1 (stereo not given) | -7.19%
48 | CCN(CC)CCn1c(/N=C/c2cc(Br)ccc2O)nc2ccccc21 | -4.24%
49 | CN(C)CCN=c1cc(-c2ccccc2)oc2ccc(Cl)cc12 | 158% (active)
50 | c1ccc2sc(NN=C3CCCC3)nc2c1 | 193% (active)

Row | SMILES | activation
51 | CC1Cc2ccccc2N1C(=O)CSc1nnc(C2CC2)n1C (stereo not given) | 23.3%
52 | Cc1cccc(/C(N)=N/OC(=O)c2ccccc2Cl)c1 | 206% (active)
53 | COc1ccccc1CNC(=O)c1ccc(SC)cc1OC | -5.82%
54 | Cc1cc(C(=O)COC(=O)C2CC2)c(C)n1-c1ccc(F)cc1 | 145% (active)
55 | O=C(c1cnn2ccccc12)N1CCc2ccccc21 | 145% (active)
56 | CCCCOc1ccc(C(=O)NCc2ccco2)cc1 | 4.26%
57 | O=C(CSC(=S)N1CCOCC1)c1ccccc1 | 139% (active)
58 | O=C(Nc1ccc2c(c1)CCC2)c1ccc(Br)s1 | 208% (active)
59 | COc1ccc(-c2csc(Cc3nc(O)cs3)n2)cc1 | 157% (active)
60 | COc1c(C=O)c(CCN(C)C(=O)c2ccc(F)cc2)cc2c1OCO2 | 0.6%
61 | Brc1ccc(-c2csc(N/N=C/c3ccc4c(c3)OCO4)n2)cc1 | -0.09%
62 | Cc1ccc(-c2cc(N)on2)cc1 | -4.88%
63 | CCn1c(SCC(=O)Nc2ccc(C)cc2)nc2nc3c(cc2c1=O)CCCC3 | 17.6%
64 | Cc1nn(-c2ccc([N+](=O)[O-])cc2)c(N)c1-c1ccccc1 | 152% (active)
65 | COc1ccc(-c2nnc(SCC(=O)c3cccs3)o2)c(OC)c1 | 142% (active)
66 | O=C(C1CCCO1)N(c1ccc(F)cc1)C1C=CS(=O)(=O)C1 (stereo not given) | 5.93%
67 | COc1ccc(NC(=S)N2N=CCC2c2ccccc2)cc1 (stereo not given) | 180% (active)
68 | O=C(Nc1ccc(Cl)cn1)Nc1cccs1 | 25.6%
69 | CC(CC(=O)O)CC(=O)NNC(=O)c1cccc(Br)c1 (stereo not given) | 7.74%
70 | CCn1c2ccccc2c2cc(CC(N)=O)ccc21 | -15%
71 | N/C(=N\OC(=O)c1cc(-c2ccccc2)nc2ccccc12)c1ccncc1 | 7.36%
72 | COc1ccc(S(=O)(=O)N(C)C)cc1NC(=O)CSc1ncccn1 | -3.15%
73 | CCN(C(=O)Cc1nc(N)n[nH]1)C1(C(=O)Nc2ccccc2)CCCCC1 | -3.52%
74 | CCOc1ncccc1C(=O)OCc1cn2cc(Cl)ccc2n1 | -0.86%
75 | CCOC(=O)c1ccc(NC2Nc3cc(C)nn3S2)cc1 (stereo not given) | 4.66%

Row | SMILES | activation
76 | CC(C)CNC(=S)NC(=O)c1ccc(Cl)cc1 | 37.3%
77 | CC(O)C(NS(=O)(=O)c1ccc(Cl)cc1)C(=O)OCc1cc([N+](=O)[O-])cc2c1OCOC2 (stereo not given) | 22.7%
78 | CC(=O)Nc1ccc(-c2csc(NC(=O)Nc3ccccc3)n2)cc1 | -14.7%
79 | CC1CCCC(NC(=O)COC(=O)[C@@H]2CC(O)CN2S(=O)(=O)c2ccc3c(c2)OCCO3)C1C (stereo not given in full) | 11.6%
80 | CC(C)c1nc(-c2ccccn2)no1 | 7.91%
81 | COc1ccc2nc(Nc3nc(-c4ccncc4)cs3)sc2c1 | 65.1%
82 | CCOc1ccc(C(=O)NC(=S)Nc2ccc(N3CCOCC3)c(Cl)c2)cc1[N+](=O)[O-] | -10.7%
83 | COC(=O)c1sccc1NC(=O)c1csc2c1CCCC2 | -8.07%
84 | CC(=O)NCCc1nc2cc(NC(=O)c3ccccc3)ccc2n1C | 55.4%
85 | CNc1nc(Nc2ccc(C)c(Cl)c2)nc(N)c1[N+](=O)[O-] | 153% (active)
86 | CCOC(=O)CCCN1CC(O)=C(c2nc3ccccc3s2)C1=N | -7.28%
87 | Cc1ccc(C(=O)N2CCN(S(=O)(=O)N3CCOCC3)CC2)cc1 | 0.65%
88 | N#Cc1c(-c2ccc(Cl)cc2)c2c([nH]c1=S)CCCC2 | 15.9%
89 | Cc1nc2cc(NC(=O)NCc3ccccc3)ccc2o1 | 23.1%
90 | Fc1ccc2nc(N3CCCCC3)sc2c1 | 112%
91 | CC(NC(=S)Nc1ccc(OC(F)F)cc1)c1ccc(F)cc1 (stereo not given) | -4.54%
92 | CC(=O)c1ccc(-c2nnc(CCC(=O)N(C)Cc3cnc4ccccn34)o2)s1 | -5.43%
93 | CN1CCN(c2ccc(NC(=O)c3ccc4c(c3)OCCO4)cc2Cl)CC1 | 144% (active)
94 | O=S(=O)(Nc1ccccn1)c1cccc(S(=O)(=O)c2ccc(Cl)cc2)c1 | 8.9%
95 | COc1ccc(N2C(=O)CC(Sc3n[nH]c(-c4ccc(C)cc4)n3)C2=O)cc1 (stereo not given) | 14.7%
96 | CC(OC(=O)c1ccccc1OCc1ccc(Cl)cc1)C(N)=O (stereo not given) | 40.4%
97 | COc1cc(Cl)c(C)cc1NC(=O)[C@@H]1CCCN1C(=O)c1cccs1 | -25.6%
98 | Cc1cccc(NC(=O)/C=C/c2ccc3c(c2)OCO3)n1 | 118%
99 | CCCNS(=O)(=O)c1ccc(CCC(=O)N2CCCC2)cc1 | 4.45%
100 | CN1C(=O)/C(=C\c2ccc(-c3ccccc3)o2)SC1=S | 5.23%

Reference: PubChem BioAssay AID1276 (Columbia University Molecular Screening Center, 2008)
